Experimental data as given in the supplement of paper PMC10646978.
± gives the standard deviation.

Experiments:
Conditions in all cases: modulator concentration 10 µM
[1] = test system: RAW-Dual (murine macrophage reporter line); assay: NF-kB reporter (SEAP) activity fold change vs agonist alone; higher = enhanced NF-kB activity
In short: (§1)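 Overnight stimulation with a PRR agonist followed pre-incubation for 1 hour at 37 °C with compound at 10 μM final. This was done in RAW-Dual murine macrophage reporter cells seeded at 50 000 per well in 384-well plates. NF-κB (SEAP, QUANTI-Blue absorbance at 620 nm) and IRF (Lucia luciferase, QUANTI-Luc luminescence) were read from the supernatant. Each reporter's fold change relative to the mean agonist-only control on the same plate was averaged over replicate plates.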

[2] = test system: RAW-Dual (murine macrophage reporter line); assay: IRF reporter (Lucia luciferase) activity fold change vs agonist alone; higher = enhanced IRF activity
In short: as §1

[3] = test system: RAW-Dual (murine macrophage reporter line); assay: viability score (confluency relative to resting cells, overnight) (fraction); higher = more viable, active = viable (0.7 or more)
In short: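 Two confluency masks, generated with IncuCyte software over all imaged wells, were applied to IncuCyte images of RAW-Dual macrophages. The cells, in 384-well plates, had been exposed overnight to 10 μM final compound. The viability score is confluency as a fraction of resting cells, and a compound met the cutoff only with both masks above 70% of resting cells.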

[4] = agonist: CpG ODN 1826 0.5 ug/mL

Structure (SMILES) | NF-kB reporter [1, 4] | NF-kB reporter ([1]; agonist: LPS 0.1 ug/mL) | NF-kB reporter ([1]; agonist: MPLA […]) | IRF reporter ([2]; agonist: 3'3'-cGAMP 10 ug/mL) | IRF reporter ([2]; agonist: LPS 0.1 ug/mL) | IRF reporter ([2]; agonist: MPLA […]) | viability score [3]
CCN(CC)CCOC(=O)C(c1ccccc1)c1ccccc1.Cl | 0.913 ± 0.08 | 0.887 ± 0.067 | 0.965 ± 0.084 | 1.58 ± 0.074 | 1.29 ± 0.12 | 1.49 ± 0.12 | 0.941 (active)
CC1=NN(c2ccc(C)c(C)c2)C(=O)/C1=N\Nc1cccc(-c2cccc(C(=O)O)c2)c1O.NCCO.NCCO | 1.63 ± 0.31 | 1.28 ± 0.23 | 1.49 ± 0.14 | 0.601 ± 0.019 | 1.16 ± 0.098 | 1.2 ± 0.11 | 0.861 (active)
CC(C)(C)C1(O)CC(C(F)(F)F)=NN1C(=O)c1cccc([N+](=O)[O-])c1 (stereo unspecified) | 0.62 ± 0.091 | 1.08 ± 0.062 | 0.873 ± 0.052 | 1.01 ± 0.025 | 1.48 ± 0.27 | 1.01 ± 0.22 | 0.974 (active)
CS(=O)(=O)c1cccc(C[C@H](NC(=O)c2c(Cl)cc3c(c2Cl)CCN(C(=O)c2ccc4ccoc4c2)C3)C(=O)O)c1 | 1.12 ± 0.17 | 1.22 ± 0.23 | 1.97 ± 1.1 | 1.07 ± 0.084 | 1.37 ± 0.41 | 1.31 ± 0.1 | 0.983 (active)
O=C(NCc1cccc(Cl)c1)c1cnc2n(c1=O)CCS2 | 1.03 ± 0.11 | 1.02 ± 0.1 | 0.974 ± 0.054 | 0.976 ± 0.035 | 1.04 ± 0.054 | 1.09 ± 0.19 | 0.999 (active)
Nc1ccn([C@H]2CC[C@@H](CO)O2)c(=O)n1 | 1.05 ± 0.13 | 1.1 ± 0.081 | 1.02 ± 0.09 | 1.03 ± 0.088 | 0.976 ± 0.06 | 1.02 ± 0.081 | 0.995 (active)
CC(Sc1ccc(Cl)cc1)C(=O)NCc1cccnc1 (stereo unspecified) | 1.07 ± 0.09 | 0.846 ± 0.065 | 1.08 ± 0.2 | 0.846 ± 0.031 | 0.905 ± 0.058 | 0.741 ± 0.14 | 0.992 (active)
CC(=O)Oc1ccc2c(C)c(Cl)c(=O)oc2c1C | 1.14 ± 0.24 | 1.01 ± 0.08 | 0.96 ± 0.1 | 0.93 ± 0.024 | 1.25 ± 0.19 | 1.19 ± 0.16 | 1.01 (active)
CCCCC(=O)N(Cc1ccc(-c2ccccc2-c2nnn[nH]2)cc1)[C@H](C(=O)O)C(C)C [Prestw-1735] | 1.14 ± 0.14 | 0.992 ± 0.075 | 1.05 ± 0.029 | 0.687 ± 0.03 | 0.705 ± 0.04 | 0.645 ± 0.071 | 0.998 (active)
NC[C@@H]1O[C@H](O[C@@H]2[C@@H](CO)OC(O[C@@H]3[C@@H](O)[C@H](N)C[C@H](N)[C@H]3O[C@H]3O[C@H](CN)[C@@H](O)[C@H](O)[C@H]3N)[C@@H]2O)[C@H](N)[C@@H](O)[C@@H]1O.O=S(=O)(O)O (stereo partly specified) | 0.993 ± 0.074 | 1.01 ± 0.091 | 0.983 ± 0.025 | 0.908 ± 0.09 | 1.02 ± 0.081 | 1.11 ± 0.12 | 1 (active)
COc1ccc(OC)c(C2CC(c3ccc(Cl)cc3)=NN2S(C)(=O)=O)c1 (stereo unspecified) | 0.853 ± 0.073 | 0.897 ± 0.09 | 1.04 ± 0.12 | 0.829 ± 0.068 | 1.15 ± 0.22 | 1.19 ± 0.43 | 0.986 (active)
O=C1OC(CNS(=O)(=O)c2ccccc2Cl)CN1c1ccc(Cl)c(Cl)c1 (stereo unspecified) | 1.08 ± 0.078 | 1.22 ± 0.11 | 0.926 ± 0.058 | 1.13 ± 0.06 | 1.11 ± 0.068 | 1.08 ± 0.24 | 1.01 (active)
CS(=O)(=O)N1CC(C(=O)N2CCN(c3cccc(Cl)c3Cl)CC2)C1 | 1.16 ± 0.065 | 1.08 ± 0.12 | 0.985 ± 0.027 | 0.906 ± 0.035 | 0.935 ± 0.082 | 0.958 ± 0.13 | 0.999 (active)
CS(=O)(=O)c1ccc(C2=C(c3ccccc3)C(=O)OC2)cc1 | 0.962 ± 0.09 | 1.04 ± 0.071 | 0.975 ± 0.042 | 1.05 ± 0.058 | 0.97 ± 0.074 | 0.946 ± 0.084 | 0.997 (active)
Nc1ccc(OCc2ccccc2)cc1 | 0.977 ± 0.16 | 1.01 ± 0.1 | 0.995 ± 0.12 | 0.635 ± 0.024 | 1.03 ± 0.1 | 1.16 ± 0.17 | 1.01 (active)
NS(=O)(=O)c1ccc(C(=O)O)cc1 | 0.892 ± 0.066 | 0.94 ± 0.096 | 1.06 ± 0.096 | 1.01 ± 0.054 | 1.01 ± 0.18 | 1 ± 0.31 | 0.994 (active)
CN(C)c1ccc(C=C(C#N)c2nc(-c3cc4ccccc4oc3=O)cs2)cc1 | 0.972 ± 0.057 | 1.04 ± 0.13 | 0.955 ± 0.079 | 0.86 ± 0.03 | 1.36 ± 0.091 | 1.15 ± 0.24 | 1.01 (active)
O=S(=O)(c1ccc(F)cc1)n1cccc1 | 0.812 ± 0.065 | 0.746 ± 0.047 | 1.09 ± 0.096 | 1.02 ± 0.05 | 1.49 ± 0.087 | 1.72 ± 0.22 | 0.988 (active)
COC(=O)C1=C(C)NC(C)=C(C(=O)OC)C1c1ccccc1[N+](=O)[O-] | 1.27 ± 0.1 | 1.33 ± 0.073 | 1.82 ± 0.17 | 0.374 ± 0.017 | 0.585 ± 0.035 | 0.414 ± 0.038 | 0.907 (active)
NS(=O)(=O)C#Cc1ccccc1 | 0.0641 ± 0.011 | 0.0588 ± 0.0047 | 0.159 ± 0.013 | 0.0153 ± 0.0016 | 0.0325 ± 0.0031 | 0.0392 ± 0.0098 | 0.7 (active)
CC(C)c1ccc(OCC(=O)NCc2nnc3n2CCC(C(F)(F)F)C3)cc1 (stereo unspecified) | 1.24 ± 0.094 | 1.05 ± 0.08 | 0.988 ± 0.06 | 0.99 ± 0.074 | 1.1 ± 0.075 | 1.05 ± 0.13 | 0.996 (active)
CCOc1ccccc1NC(=O)NCCc1csc(-n2nc(C)cc2C)n1 | 0.996 ± 0.069 | 1.14 ± 0.096 | 0.797 ± 0.12 | 1.12 ± 0.085 | 0.983 ± 0.061 | 0.938 ± 0.41 | 1.01 (active)
CC(C)C1=NN2C(=N)C(=Cc3ccc(-c4ccccc4[N+](=O)[O-])o3)C(=O)N=C2S1 | 0.927 ± 0.078 | 0.953 ± 0.065 | 0.944 ± 0.066 | 0.89 ± 0.043 | 1.48 ± 0.22 | 1.06 ± 0.22 | 1.01 (active)
